Bioassay records from PubChem.
MITF TRPM1 HTS – activators of MITF-driven TRPM1 promoter reporter, primary screen, cell-based, SK-MEL-5, luciferase, single point. SK-MEL-5 TRPM1-promoter luciferase, 24 h; % of positive control, neutral wells = 0. activation, % at 12.5 µM. 300,000 compounds, 0.75% hits;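 active = mean activation of at least 80% with every replicate also reaching 80%; inconclusive = mean reaches 80% but some replicate falls short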
esBAF inh – Bmi1 luciferase reporter increase in mESCs, primary screen, esBAF inhibitor project, mouse ES cells, Bmi1 luciferase knock-in, single point | 24 h; 100% = twice the neutral-well signal | AID 602393, 2012 | 350,000 compounds, 2% hits | reporter increase, % at 12.5 µM; in the data active = activation above about 40%; inconclusive = no clear call, values can overlap the other calls;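 also: a rise in the Bmi1 reporter signal indicates esBAF inhibition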
SMARCA2 activ – SMARCA2 (BRM) function activators, primary screen, cell-based, luminescence, high throughput. activation, % at 9.1 µM. MG213 cells, MMTV-luciferase reporter, dexamethasone, overnight. 370,000 compounds, 1% hits. AID 652017, 2013; in the data active = activation above about 7.8%
MLL AF4-AF9 inh – inhibitors of AF4 peptide binding to AF9, primary screen, biochemical, AlphaScreen, biotin-AF4 peptide, FLAG-AF9, single point | Protein AF-9 (Homo sapiens), P42568 | 350,000 compounds, 0.47% hits | inhibition, % at 10 µM;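 active = every replicate reaching a set inhibition limit, whatever the replicate mean, cut at about 25% in these data; inconclusive = mean inhibition reaches that limit but some replicates miss it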
Wnt act – Wnt/beta-catenin pathway activators, primary screen, cell-based, plate reader, single point; 300,000 compounds, 1.2% hits; activation, % at 9.35 µM; Wnt/beta-catenin reporter cell assay, activator; in the data active = activation above about 30%, passing the limit was not always enough; inconclusive = no clear call, values can overlap the other calls
FGF22 binding – binders of human FGF22 protein, primary screen, FGF22 synaptogenesis inhibitor project, biophysical, thermal shift, single point; Fibroblast growth factor 22 (Homo sapiens), Q9HCT0; recombinant FGF22 thermal shift, SYPRO orange fluorescence; percent of sucrose octasulfate shift, DMSO zero; activity (Tm shift, normalised), % at 9.99 µM; 340,000 compounds, 1.5% hits; AID 651658, 2012;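 active = mean Tm shift, scaled 0 neutral to 100 positive control, at about 1.3% or above, every replicate too, limit read from the data; inconclusive = no clear call, values can overlap the other calls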
Target sequence (Q9HCT0 whole entry, looked up): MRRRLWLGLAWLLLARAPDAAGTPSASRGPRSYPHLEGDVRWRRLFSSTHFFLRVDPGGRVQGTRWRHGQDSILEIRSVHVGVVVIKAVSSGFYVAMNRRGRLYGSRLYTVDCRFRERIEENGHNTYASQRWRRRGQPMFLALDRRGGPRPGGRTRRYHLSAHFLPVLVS
Hits are given with their value; n = inactive; u = inconclusive; x = no result given; ! = a repeat was not active. Shown are actives, neighbours in structure and some others; about 4.3% of the full set was active somewhere.

SMILES | MITF TRPM1 HTS | esBAF inh | SMARCA2 activ | MLL AF4-AF9 inh | Wnt act | FGF22 binding
C[C@@H]1CCCCO[C@H](CN(C)Cc2ccc(C(F)(F)F)cc2)[C@H](C)CN([C@H](C)CO)C(=O)c2cc(NC(=O)NC3CCCCC3)ccc2O1 | x | n | x | n | x | n
C[C@H](CO)N1C[C@H](C)[C@H](CN(C)C)Oc2ccc(NC(=O)Nc3cccc4ccccc34)cc2C1=O | x | n | x | n | x | n
O=C(Nc1nc(-c2ccc(Cl)cc2)cs1)C1CCCO1 (stereo unspecified) | n | 48 | n | n | 65 | n
CCN(C(=S)Nc1cc(S(=O)(=O)N2CCOCC2)ccc1Cl)c1cccc2ccccc12 | n | x | n | n | n | n
CN1CCC(OC2c3ccccc3CCc3ccccc32)CC1 | x | x | n | n | n | n
C/[N+]([O-])=C/c1c(OCc2ccc(Cl)cc2Cl)ccc2ccccc12 | n | x | n | n | n | 45
FC(F)Sc1ccc(Nc2ncnc3nc[nH]c23)cc1 | 94.9 | n | n | x | x | x
c1cc2c3c(cccc3c1)C(N1CCCCCC1)=N2 | x | n | n | x | n | x
CN(C(=O)CSc1ncnc2sccc12)C1CCS(=O)(=O)C1 (stereo unspecified) | n | n | n | n | n | n
Cc1cc(N=Nc2ccc(Cl)cc2)cc(CN2CCCC2)c1O | n | n | n | 49 | n | n
CCCN1[C@@H]2c3ccc(-c4ccncc4)c(=O)n3C[C@@H]2[C@@H](CO)[C@@H]1C(=O)NCCCN1CCOCC1 | x | n | x | n | x | n
COc1ccc(/C=C/C(=O)c2ccoc2)cc1 | n | n | n | x | x | x
N=C1/C(=C\c2ccc(OC(=O)c3ccco3)cc2)C(=O)N=C2SC=NN12 | n | x | n | n | n | 44
CCCNC(=O)N1CC2(CCN(C(=O)C3CCC3)CC2)c2c([nH]c3cc(OC)ccc23)[C@@H]1CO | x | x | x | 44 | x | n
CCSc1nnc(NC(=O)c2cccc3ccccc23)s1 | n | n | n | n | n | n
Cc1ccc(OCc2cc(C(=O)N(CCO)Cc3cccs3)no2)cc1C | 86 | 84 | n | n | n | n
Nc1nc(N)c2c(n1)CN(Cc1ccc(Cl)cc1)C2 | x | n | n | n | n | 43
O=C(c1ccc(Cl)c(S(=O)(=O)N2CCCC2)c1)N1CCCCC1 | n | x | n | n | n | n
C[C@H](CO)N1C[C@H](C)[C@@H](CN(C)C(=O)Nc2ccc3c(c2)OCO3)Oc2c(NS(=O)(=O)c3ccccc3)cccc2C1=O | n | n | n | n | n | n
O=C(O)c1cccc(Nc2nc(-c3cc4ccccc4oc3=O)cs2)c1 | n | 51 | n | n | n | n
COc1ccc(NC(=O)CSc2nccn2Cc2ccccc2)c(OC)c1 | n | n | n | n | n | n
CCC1CCCCN1C(=O)CCc1nnc(C2CCCCC2)o1 (stereo unspecified) | n | n | n | n | n | 43.0
COc1ccc(CN(C)C[C@H]2Oc3ccc(NC(=O)CCC(F)(F)F)cc3C(=O)N([C@H](C)CO)C[C@H]2C)cc1 | x | n | x | n | x | n
COc1ccc(-n2cnc3cc(C(=O)N4CCOCC4)ccc32)cc1 | n | 43.5 | n | n | n | n
O[C@@H]1C[C@H](c2ccc(Cl)cc2)N(CC2CCCCC2)C[C@H]1n1cc(C2CC2)nn1 | x | n | 7.9 | n | n | n
SMILES | MITF TRPM1 HTS | esBAF inh | SMARCA2 activ | MLL AF4-AF9 inh | Wnt act | FGF22 binding
COc1ccc(C(=O)NCc2nnc(SCC(=O)NO)n2Cc2ccccc2)cc1 | n | x | n | 26 | n | n
CCOC(=O)c1cc(-c2ccc(OC)cc2)n[nH]1 | x | 70 | n | n | n | n
O=C(Nc1cccc2ccccc12)c1ccco1 | x | x | n | n | n | n
CN1C(=O)c2cc(NC(=O)Cc3ccccc3)ccc2OC[C@H]2O[C@H](CC(=O)NC3CCC3)CC[C@H]21 | x | n | x | n | x | n
O=C1c2ccccc2C(=O)c2cc(NC(=O)C3CC3)ccc21 | n | x | n | n | n | n
COc1ccc2c3c(n(C)c2c1)[C@H](CO)N(C)CC31CN(S(C)(=O)=O)C1 | x | x | x | n | x | n
Cc1ccccc1CSCC(=O)Nc1ccccc1F | x | 48 | n | n | n | n
O=C(C=C1NCCN1)c1ccccc1 | x | n | n | n | n | n
Cc1ccc(C(=O)NNC(=O)C2CSC3(C)CCC(=O)N23)cc1 (stereo unspecified) | n | n | n | n | n | n
O=C(O)C(Cc1c[nH]c2ccccc12)N1C(=O)c2ccccc2C1=O (stereo unspecified) | n | x | n | n | 43 | n
CO[C@H]1CC[C@@H]2CCOc3c(C#N)cccc3C(=O)N(C)[C@@H](C)C(=O)N(C)C[C@H]1O2 | x | n | x | n | x | n
COC(=O)N(C)C[C@@H]1OCc2ccccc2-c2c(n(C)c3ccccc23)C(=O)N([C@@H](C)CO)C[C@H]1C | x | n | x | n | x | n
CC(=O)Nc1ccc(OCc2cccc([N+](=O)[O-])c2)cc1 | n | x | n | n | 59.2 | n
O=C(Nc1nccs1)c1csc2c1CCCC2 | n | 63 | n | x | x | x
CC(C)CNC(C)C(=O)Nc1ccc(S(N)(=O)=O)cc1 (stereo unspecified) | n | x | n | n | n | 43
CC(=O)O/N=C/c1c(Cl)n(C)c2ccccc12 | n | x | n | n | n | 44
O=C(NCc1ccccc1)C(c1ccccc1)N(C(=O)c1csnn1)c1ccccc1 (stereo unspecified) | n | n | n | n | n | 43
COC(=O)C(Cc1ccc(OC(=O)c2ccc(C(F)(F)F)cc2)cc1)N1Cc2ccccc2C1=O (stereo unspecified) | x | 46 | x | x | n | x
CC(C)/C=C1\CC/C(=C\c2ccc(N(C)C)cc2)C1=O | n | x | n | n | n | n
CC1=CC(C)(C)N2C(=O)C(=O)c3cc(OC(=O)c4ccco4)cc1c32 | n | x | n | 30.9 | n | n
O=C1CC(c2ccc3c(c2)OCCO3)Oc2ccccc21 (stereo unspecified) | 103.7 | 84.4 | n | n | u | n
COc1ccc(-c2c(C)nc3c(-c4ccsc4)cnn3c2N)cc1 | 94 | n | n | n | n | n
COCCCNC(=S)N1CCN(Cc2ccc3c(c2)OCO3)CC1 | n | x | n | n | n | 44
C/C(=N\Nc1ccc([N+](=O)[O-])cc1[N+](=O)[O-])C(C)C(C)C (stereo unspecified) | n | x | n | 26 | n | n
O=C([C@H]1[C@H](CO)[C@H]2Cn3c(ccc(-c4ccccc4)c3=O)[C@@H]1N2CCC(F)(F)F)N1CCCCC1 | x | n | x | n | x | n
O=C(Nc1nc2c(Cl)ccc(Cl)c2s1)c1ccco1 | x | n | n | n | n | n
CC(C)(C)c1ccc(C(=O)c2c[nH]c(C(=O)NCCCn3ccnc3)c2)cc1 | n | x | n | x | x | x
CC1(C)CC2CC(C)(CN2/C=C2/CCCCC2=O)C1 (stereo unspecified) | n | x | n | 32.2 | n | n
